Here are results for 65 compounds from PubChem BioAssay (NCI).

Compounds without any hit were thinned out: in the full panel of roughly 83,000, 20% have a hit.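 Each cell line was grown in a 96-well plate and treated with one concentration of compound for 48 hours. Values below 10 were considered active.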 A number with no mark means an inactive call. Calls of active or inactive are those of the source.

The experiment concerns HL-60(TB) leukemia. The experiment is described as follows: NCI-60 one-dose screen, 48 h (100 = growth as untreated, 0 = no growth, -100 = all killed). The note with it: 10 µM unless noted.

For `Cc1ccc(NC(=O)c2ccc(CN3CCN(C)CC3)cc2)cc1Oc1ccc(-c2[nH]nc3ncnc(N)c23)cc1`, the growth is 126%. With `CC[C@H](CC[C@@H](C)[C@H]1CC[C@H]2[C@@H]3CC(=O)C4=CC(=O)/C(=C/c5ccc([N+](=O)[O-])cc5)C[C@]4(C)[C@H]3CC[C@]12C)C(C)C` the figure was 83.5%; with `O=C(CCCCCCN1CC(=O)N2[C@@H](C3CC3)c3[nH]c4ccccc4c3C[C@H]2C1=O)NO`, 31.8%; with `C[C@@H](Nc1c(C#N)cnc2ccc(-c3cnc(N)nc3)cc12)c1ccccc1`, 8.49% (active). As to `COc1ccc(OC)c(CCn2cncc2-c2c[nH]c3ccc(Cl)cc23)c1`, the growth is 7.06% (active). For the compound `O=C(CCCCCCN1CC(=O)N2[C@@H](c3ccccc3Br)c3[nH]c4ccccc4c3C[C@H]2C1=O)NO`, the growth is 5.1% (active). Turning to `NC(N)=Nc1ccc(Oc2cccc(Nc3ccc(Br)c(C(F)(F)F)c3)c2)cn1`, the growth was -62.9% (active). Regarding `N#C/C(=C\c1ccc(N2CCCCC2)cc1)C(=O)Nc1sc2c(c1C#N)CCC2`, the growth is 98.7%. For the compound `Nc1cc(F)ccc1NC(=O)c1ccc(NC(=O)C/C=C/c2cccnc2)cc1`, the growth was 13.4%. In the case of `C#Cc1ccc(C(=O)NCc2ccc(/C=C/C(=O)c3nccn3C)cc2)cc1` it was 0.695% (active); in that of `CCC(CC)N1C(=O)/C(=c2\sc3n(c2=O)NC2C(N=3)N(CC)C(=O)N2CC)c2ccccc21` (stereo not given), 26.5%. Regarding `CNC(=O)c1c(NC(=O)c2ccccc2C(F)(F)F)sc2c1CCC(=O)C2`, the growth is -10.5% (active). Consider `C#C[C@]1(O)CC[C@H]2[C@@H]3CC=C4c5sc(-c6ccc(C)cc6)nc5CC[C@]4(C)[C@H]3CC[C@@]21C`, for which the growth was -2.49% (active).

With `Clc1cccc(/C=N/Nc2nc(N/N=C/c3cccc(Cl)c3Cl)nc(N3CCCCC3)n2)c1Cl`, the growth was 106%. Take `O=C(Nc1ccc(N2CCOCC2)cc1)Nc1ccc2c(ccn2C(=O)c2cccc(F)c2)c1`: the growth was 96.7%. Regarding `CCN(CC)S(=O)(=O)c1ccc(-c2nc(C(Cl)Cl)nc3cc(-c4ccc(F)cc4)nn23)cc1`, the growth is 4.64% (active). For `Cc1ccc(Nc2nc(SC(C)C)nc(-c3ccccc3)c2C#N)cc1`, the growth is 118%. With `Cc1ccc(-n2cc(/C=C/C(=O)c3ccc(O)cc3)c(-c3ccc(S(C)(=O)=O)cc3)n2)cc1`, the growth was 27.5%.

On to `C/C(=C(/C)C1CC1CCN(C(=O)c1ccc([N+](=O)[O-])cc1)S(=O)(=O)c1ccc(C)cc1)C1CCCCC1` (stereo not given), for which the growth was 96.5%. As to `Cc1cc2nc3c4cc(Cl)ccc4n(CC(=O)NCCN(C)C)c3nc2cc1C`, the growth was 56%. Turning to `C#CC(=O)N(c1ccc(OC)cc1OC)C(C(=O)NCC(=O)OCC)c1cccs1` (stereo not given), the growth is -51.2% (active).

On to `CN(C)CCNC(=O)c1ccc(-c2nc3ccc4[nH]ncc4c3c3c2COCC3)cc1`, for which the growth was -32.6% (active). `N#Cc1cnc2ccc(-c3cnc(N)nc3)cc2c1N1CCc2cc(F)c(Cl)cc21`: the growth is -11.7% (active). For the compound `NS(=O)(=O)c1ccc(Nc2nc(Nc3ccccc3)nc3nnc(SCC(=O)NC4CCCCC4)n23)cc1`, the growth is 106%.

With `COc1ccc(OC)c(NC(=O)CCCCCCNC(=O)C(O)(O)C(F)(F)F)c1`, the growth was 10.6%. With `CN1CCN(c2ccc3c(C(N)=O)c(NC(=O)c4ccc(C(C)(C)C)cc4)sc3c2)CC1`, the growth is 28.5%. With `O=C(CSc1nc2sc3c(c2c(=O)n1-c1ccc(Cl)cc1)CCCC3)N/N=C/c1ccc(F)cc1` the figure was 97.9%; with `N#Cc1cccc(CN2CCc3ncn(Cc4ccc(Cl)cc4)c(=O)c3C2)c1`, 13.5%. On to `CCCCSC1=C(Cl)CN(c2ccccc2)C1=O`, for which the growth is 105%.

Regarding `C/C(=N\NC(N)=O)c1c(O)sc(=O)[nH]c1=O`, the growth is 96.2%. As for `CCc1ccc(SC2c3ccc(N(CC)CC)cc3Oc3nc(N)c(C#N)c(N)c32)cc1` (stereo not given), the growth is -12.5% (active).

`CN1CCN(c2nc(-c3csc(-c4ccccc4)n3)cc3ccccc23)CC1`: the growth is 6.57% (active). Regarding `CCOC(=O)c1sc(NCC(=O)Nc2cccc([N+](=O)[O-])c2)c(C(=O)OCC)c1C`, the growth was 0.979% (active).

As to `O=C(CSc1nnc(-c2ccc(Cl)cc2)n1-c1ccccc1)Nc1ccc(Cl)cc1`, the growth is 79.8%. As for `Cc1cccc(/C=C/C(=O)Nc2ncc(Cc3cccc(C)c3)s2)c1`, the growth is 0.463% (active). In the case of `COc1ccc(/C=N/Nc2nc(Nc3ccccc3)nc(Nc3ccc(S(N)(=O)=O)cc3)n2)cc1`, the growth is 83.8%. Regarding `O=C(NNc1nc2cc(F)cc(F)c2n2cccc12)c1ccncn1`, the growth is -7.85% (active). In the case of `CC[C@@](C)(NC(=O)C(C)(C)NC(=O)[C@@H](NC(=O)[C@@H]1CCCN1C(=O)C(C)(C)NC(=O)[C@H](CC(C)C)NC(=O)CNC(=O)C(C)(C)NC(=O)[C@@H](NC(=O)C(C)(C)NC(=O)[C@H](CCC(N)=O)NC(=O)[C@H](C)NC(=O)C(C)(C)NC(=O)[C@H](C)NC(=O)C(C)(C)NC(=O)[C@H](C)NC(=O)C(C)(C)NC(C)=O)C(C)C)C(C)C)C(=O)N[C@@H](CCC(N)=O)C(=O)N[C@@H](CCC(N)=O)C(=O)N[C@H](CO)CC1CCCCC1` it was -35.2% [5 µM] (active).

Regarding `O=S(=O)(Oc1ccc(-c2cn3ccoc3n2)cc1)C1CCCCC1`, the growth was 90.2%.

Take `COc1ccccc1/C=C/C=N/NC1=NC2C(S1)N(C)C(=O)N2C` (stereo not given): the growth is -22.1% (active).

With `O=C(CN1C(=O)/C(=C/c2ccccc2)SC1=S)N1CCOCC1`, the growth is 89.1%.

For the compound `CCNC(=O)N1CCc2cc(OC)c(OCCc3ccc(OC)cc3)cc2C1c1ccc([N+](=O)[O-])cc1C` (stereo not given), the growth was 14%.

Consider `COc1ccc(-c2nnc(/N=C3/C(=O)Nc4ccc(Br)cc43)o2)cc1`, for which the growth is 60.4%. As for `O=c1[nH]c2ccc(Cl)cc2cc1CSc1ccccc1Nc1nccc(-c2ccc(Cl)cc2)n1`, the growth was 78.5%.

Consider `COC(=O)c1ccc(NC(=S)N2CCc3ccc([N+](=O)[O-])cc3C2)cc1O`, for which the growth was 97.7%. For `CCCCCc1ccc(S(=O)(=O)Nc2cc(-c3csc(N)n3)ccc2OC)cc1`, the growth was 60.8%. In the case of `Fc1cccc(Cl)c1/C=N/Nc1nc(N/N=C/c2c(F)cccc2Cl)nc(N2CCCCC2)n1`, the growth is 1.27% (active). As to `CCCC(=O)NC(c1ccc2c(c1)OC(F)(F)O2)c1cc(C)c2cccnc2c1O` (stereo not given), the growth was -4.8% (active). In the case of `Clc1ccc2oc3c(NCCCn4ccnc4)c4ccccc4nc3c2c1`, the growth is 29%. As for `COC(=O)Nc1ccc(-c2nc(-c3cccc(O)c3)c(-c3ccnc(Br)c3)[nH]2)cc1`, the growth is 28.1%.

With `N#C/C(=C\c1ccc(-c2ccc(Cl)c(Cl)c2)o1)C(=O)Nc1ncc(Cc2ccc(Cl)cc2)s1`, the growth is 51.5%. Take `Cn1ncc2ncc(-c3ccc4ncc(C#N)c(N5CCc6cc(F)c(Cl)cc65)c4c3)cc21`: the growth is 26.7%.

Turning to `COc1ccc(N)cc1C(=O)Nc1cccc(-c2cc(=O)c3c(OC)c(OC)c(OC)cc3o2)c1`, the growth was 58.1%. With `O=C(Nc1cccc(C(F)(F)F)c1)c1cc(-c2ccc(F)cc2F)ccc1O`, the growth is -40.7% (active). Take `COc1ccc2c(ccn2C(=O)N2c3ccccc3Sc3ccccc32)c1`: the growth was 13.7%. As to `O=C1C[C@@H](c2ccccc2)Oc2c(Cc3ccccc3O)c(O)c(Cc3cc(Cc4cc(Cc5ccccc5O)ccc4O)ccc3O)c(O)c21`, the growth is 95.1%.

With `CC(=O)c1ccc(Nc2nc(SCC(C)C)nc(-c3ccc(F)cc3)c2C#N)cc1`, the growth was 103%. Consider `O=C(/C=C/c1ccc(F)cc1)Nc1cccc2cccnc12`, for which the growth was 93.7%. Consider `O=C(Nc1cccc(-c2nc(-c3ccc(NC(=O)c4cccs4)cc3Cl)no2)c1)Nc1ccc(NC(=O)C2CC2)c(C(F)(F)F)c1`, for which the growth was 6.9% (active). Regarding `COc1ccc(S(=O)(=O)NCCCNc2nccc(-c3cn(C(C)(C)C)nc3-c3ccc(Cl)c(OC)c3)n2)cc1`, the growth was 124%.

For `O=S(=O)(Nc1ccc(C2CC2)cc1)c1ccc(-c2cnc(C3CC3)o2)cc1`, the growth was 38.9%. Take `Clc1ccc(N/N=c2/oc3ccccc3cc2-c2cc3ccccc3[nH]2)cc1`: the growth was 88.7%. In the case of `O=C(NCc1ncc[nH]1)c1ccc(-c2nc3ccc4[nH]ncc4c3c3c2CCCC3)cc1` it was -24.7% (active); in that of `Cn1ccnc1C(=O)/C=C/c1ccc(CNC(=O)c2c(F)c(F)c(F)c(F)c2F)cc1`, 20%; in that of `CCOC(=O)C1=C(C)Nc2nc3ccccc3n2C1c1ccccc1` (stereo not given), 85.6%.
